PfHsp90 set2 – inhibits growth of yeast expressing Plasmodium falciparum Hsp90 | S. cerevisiae expressing PfHsp90, BacTiter-Glo ATP, 48 h; yeast lacking PDR1 and PDR3 efflux regulators | 0.32% of 310,000 active | inhibition, % at 9.4 µM;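 active = every replicate shows inhibition above about 80%, whatever the replicate mean, limit read from the data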;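 note: 0% = DMSO neutral controls and 100% = 20 µM radicicol positive controls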
tim23-1 inh – tim23-1 yeast growth inhibition; S. cerevisiae tim23-1 growth, BacTiter-Glo luminescence, 24 h; inhibition, % at 20 µM; 1.3% of 330,000 active; AID 463212;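 active = growth inhibition of the mutant yeast at or above 50%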;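 note: temperature-sensitive mutant grown at 25 °C; plate controls were DMSO-treated mutant yeast for no effect and medium wells lacking yeast for full effect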
tim10-1 inh – inhibits growth of tim10-1 mutant yeast. 2.2% of 330,000 active. inhibition, % at 20 µM. S. cerevisiae tim10-1 ts strain growth, BacTiter-Glo, 24 h;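 active = inhibition of at least 40%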;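 note: mutant grown at 25 °C; 0% = DMSO wells with yeast and 100% = wells holding no yeast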
TIM10 inh – TIM10 yeast growth inhibition; 1.4% of 330,000 active; inhibition, % at 10 µM; AID 463195; S. cerevisiae TIM10 strain growth, BacTiter-Glo luminescence, 24 h;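 active = inhibition of 40% or more at the single tested concentration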;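 note: wild-type TIM10 isogenic control strain grown at permissive 25 °C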
SKKanGAS inh – blocks kanamycin growth of S. pyogenes SKKanGAS strain | BacTiter-Glo, 6 h | inhibition, % at 7.5 µM | 1.3% of 300,000 active;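 active = mean replicate score, as percent of positive control median, at least 50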;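 note: strain carries kanamycin resistance gene driven by streptokinase promoter and grows in 40 µg/ml kanamycin; loss of luminescence reflects streptokinase promoter inhibition or plain growth inhibition; 0% = median of DMSO wells and 100% = positive control at its reference dose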
tim10-1 conf – tim10-1 yeast growth inhibition, confirmed | shares compounds with tim10-1 inh | S. cerevisiae tim10-1 ts strain growth, BacTiter-Glo, 24 h | inhibition, % at 20 µM | 56% of 7,400 active | AID 463213;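 active = inhibition of yeast growth at or above a set limit in either of two repeat tests at 20 µM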;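 note: tim10-1 mutant grown at permissive 25 °C to find synthetic lethal compounds; 0% = DMSO yeast wells and 100% = medium wells without yeast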
tim10 confirm – confirmation of TIM10 yeast growth inhibitors; 63% of 4,600 active; AID 463215; inhibition, % at 10 µM; S. cerevisiae tim10 strain growth, BacTiter-Glo luminescence, 24 h; shares compounds with TIM10 inh;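 active = inhibition of yeast growth at or above a set limit in either of two replicates at 10 µM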;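 note: this counterscreen used the strain with wild-type TIM10; 0% = yeast with DMSO and 100% = medium wells lacking yeast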
An asterisk follows results filed as active. The list is not random: actives were taken first. Their share in the collection is about 4.4%.

For O=c1oc2ccccc2nc1/C=C(O)/C=C\c1ccccc1 the results were tim23-1 inh 39.0, tim10-1 inh 57.5*, TIM10 inh 45.3*, SKKanGAS inh -15.9, tim10-1 conf 46.5* and tim10 confirm 44.1*.
For CCC1CCCCN1S(=O)(=O)c1ccc(NC(=O)c2snnc2C)cc1 (stereo not drawn) the results were PfHsp90 set2 -30.1, tim23-1 inh 30.8, tim10-1 inh 37.2, TIM10 inh 7.6 and SKKanGAS inh -5.1.
Screening CC(=O)N1CCN(S(=O)(=O)c2cccc(C(=O)NCCC3=CCCCC3)c2)CC1 returned tim23-1 inh 1.6, tim10-1 inh 14.0, TIM10 inh -4.6 and SKKanGAS inh 1.5.
For CCCc1ccc(OC(=O)c2ccc(O)cc2Cl)cc1 the results were PfHsp90 set2 2.0, tim23-1 inh 41.8, tim10-1 inh 51.0*, TIM10 inh 41.5*, SKKanGAS inh 81.2*, tim10-1 conf 38.0* and tim10 confirm 44.9*.
For COc1ccc(/C=C/C(=O)C2(O)CCCCC2)cc1OC the results were tim23-1 inh 40.7, tim10-1 inh 47.5*, TIM10 inh 43.5*, SKKanGAS inh 1.9, tim10-1 conf 39.9* and tim10 confirm 31.4*.
Screening Cc1ccnn2cc3c(=O)n(C)c(=O)n(C)c3c12 returned tim23-1 inh 41.1, tim10-1 inh 53.2*, TIM10 inh 72.2*, SKKanGAS inh -3.7, tim10-1 conf 50.5* and tim10 confirm -9.2.
Screening Cn1nc(C(F)(F)F)c2cc(NC(=O)OCc3ccc(F)cc3)sc21 returned PfHsp90 set2 -15.5, tim23-1 inh -6.4, tim10-1 inh 57.8*, TIM10 inh 56.2*, SKKanGAS inh 0.0, tim10-1 conf 48.8* and tim10 confirm 54.0*.
Fc1ccccc1CNC(=S)Nc1cccc(C(F)(F)F)c1 was read as PfHsp90 set2 -60.2, tim23-1 inh 47.0, tim10-1 inh 47.1*, TIM10 inh 43.1*, SKKanGAS inh 9.2, tim10-1 conf 46.0* and tim10 confirm 1.6.
Screening COC(=O)[C@H](Cc1ccccc1)NC(=O)Cn1ccc(NC(=O)OCc2ccccc2)nc1=O returned PfHsp90 set2 3.7, tim23-1 inh 14.2, tim10-1 inh 8.2 and TIM10 inh -3.9.
Screening O=C(COC(=O)/C=C/C(=O)OCC(=O)NC12CC3CC(CC(C3)C1)C2)NC12CC3CC(CC(C3)C1)C2 returned PfHsp90 set2 -15.7, tim23-1 inh 36.2, tim10-1 inh 55.5*, TIM10 inh 45.1*, SKKanGAS inh -18.4, tim10-1 conf 42.9* and tim10 confirm 13.4.
Screening COc1ccc(C(=O)OCC(=O)NC23CC4CC(CC(C4)C2)C3)c(OC)c1OC returned PfHsp90 set2 13.3, tim23-1 inh 44.3, tim10-1 inh 11.7 and TIM10 inh 17.4.
Screening Cc1sc(NC(=O)C2=COCCO2)c(C(N)=O)c1C returned tim23-1 inh 25.4, tim10-1 inh 10.4, TIM10 inh 10.9 and SKKanGAS inh 8.5.
Cc1ccccc1-n1ncc(C(C)NS(=O)(=O)c2ccccc2Cl)c1C (stereo not drawn) was read as PfHsp90 set2 4.7, tim23-1 inh 6.0, tim10-1 inh 7.0, TIM10 inh 3.1 and SKKanGAS inh -0.6.
For Cc1ccccc1CN1CCC(CNC(=O)C2CCCN(c3ncnc4c3nc3n4CCCCC3)C2)CC1 (stereo not drawn) the results were PfHsp90 set2 5.0, tim23-1 inh -10.1, tim10-1 inh -6.8, TIM10 inh 3.6 and SKKanGAS inh -3.4.
Screening COc1ccccc1NCC(O)Cn1c2ccccc2c2ccccc21 (stereo not drawn) returned PfHsp90 set2 -50.4, tim23-1 inh -23.5, tim10-1 inh 52.2*, TIM10 inh 42.5*, SKKanGAS inh -12.3, tim10-1 conf 29.2 and tim10 confirm 40.5*.
`C[C@H](CO)N1C[C@H](C)[C@@H](CN(C)C(=O)Nc2ccc(C(F)(F)F)cc2)Oc2c(NS(=O)(=O)c3ccc(F)cc3)cccc2C1=O` gave PfHsp90 set2 -16.0, tim23-1 inh 5.2, tim10-1 inh 4.7 and TIM10 inh 3.3.
`CN(CC(=O)Nc1ccc(Cl)cc1F)C1=NS(=O)(=O)c2ccccc21` gave tim23-1 inh -11.5, tim10-1 inh -3.2 and TIM10 inh -8.1.
Screening Cc1ccc(S(=O)(=O)c2nc(S(C)(=O)=O)sc2N2CCCCCC2)cc1 returned PfHsp90 set2 10.2, tim23-1 inh 35.3, tim10-1 inh 26.6, TIM10 inh 15.2 and SKKanGAS inh -5.9.
`O=C(Nc1cccc(Cl)c1)NC1CCCCC1` gave tim23-1 inh 36.2, tim10-1 inh 41.4*, TIM10 inh 49.5*, SKKanGAS inh 0.2, tim10-1 conf 32.5* and tim10 confirm 22.8.
For CC(=O)N1CCc2cc(C(=O)CN3CCC(C)CC3)ccc21 the results were PfHsp90 set2 6.2, tim23-1 inh 7.9, tim10-1 inh 16.7, TIM10 inh -7.2 and SKKanGAS inh 2.0.
Screening O=Nc1c(O)n(Cc2ccc(Cl)cc2Cl)c2ccccc12 returned PfHsp90 set2 6.3, tim23-1 inh 38.2, tim10-1 inh 51.9*, TIM10 inh 41.6*, SKKanGAS inh 11.6, tim10-1 conf 18.5 and tim10 confirm 39.0*.
`CN(C)CCCNS(=O)(=O)c1ccc(N2CCC(c3ccc(Cl)cc3)=N2)cc1` gave tim23-1 inh 11.2, tim10-1 inh 58.9*, TIM10 inh 51.7*, SKKanGAS inh -2.0, tim10-1 conf 39.9* and tim10 confirm 50.3*.
For CCCCCCCC/C=C\CCCCCCCC(=O)O the results were PfHsp90 set2 -24.6, tim23-1 inh 2.1, tim10-1 inh -3.6, TIM10 inh -21.6 and SKKanGAS inh 2.4.
For CS(=O)(=O)c1ccc(-c2nnc(NC(=O)c3ccco3)o2)cc1 the results were tim23-1 inh 0.4, tim10-1 inh -6.4, TIM10 inh 4.4 and SKKanGAS inh 1.3.
For Cc1cccc(CN2C(=O)[C@H]3Cc4c([nH]c5ccccc45)C(C)(C)N3C2=O)c1 the results were tim23-1 inh 47.9, tim10-1 inh 43.5*, TIM10 inh 43.1*, SKKanGAS inh 16.4, tim10-1 conf 35.5* and tim10 confirm 35.0*.
Screening CCC(=O)Nc1cccc(C(=O)/C=C/c2cccs2)c1 returned PfHsp90 set2 -6.9, tim23-1 inh 35.2, tim10-1 inh 45.7*, TIM10 inh 42.4*, SKKanGAS inh 1.6, tim10-1 conf 23.6 and tim10 confirm 18.0.
CC(=O)C(Sc1nc(N(C)C)nc(N(C)C)n1)C(=O)Nc1ccccc1 (stereo not drawn) was read as PfHsp90 set2 6.0, tim23-1 inh 27.8, tim10-1 inh 40.0*, TIM10 inh 96.7*, SKKanGAS inh -10.0, tim10-1 conf 23.2 and tim10 confirm 15.9.
`O=C(Nc1cccc(C(F)(F)F)c1)c1cccnc1` gave tim23-1 inh 9.3, tim10-1 inh 25.9 and TIM10 inh 4.9.
